Several values for one entry are separate records, joined by “and”; a condition that tells them apart may be missing. Equal entries are not always repeated. Out of some 340,000 compounds screened, about 6,200 (1.8%) were called active. Roughly 10% stayed inconclusive and do not appear here. Calls come from the whole dose curve; as a rule, active = well fitted activation curve with a large enough effect; inconclusive = small, poorly fitted or top-dose-only effect; inactive = no such curve, though single readings can be large or run the other way. Shown is part of a subset that was picked to be rich in actives. Some structures have more than one record in an assay (separate samples or runs), and their calls can disagree.
Assay: A quantitative high throughput screen for small molecules that induce DNA re-replication in SW480 colon adenocarcinoma cells. For re-replication activation: % of control where 0% means no effect. Note: nearly all actives have a fitted effect of over 55% in size.
Conditions: Hoechst DNA content imaging, 48 h; series mostly up to 46.1 µM; re-replication activation: at the top concentration
Text: H Molecular Libraries Probe Production Network [MLPCN] NIH Chemical Genomics Center [NCGC] MLPCN Grant: Fast Track K99 CA136555 Assay Provider: Melvin DePamphilis, NICHD, NIH Assay Overview Eukaryotic cells normally restrict genome duplication to once per cell division. When this process is aberrant, DNA re-replication occurs when cells reinitiate DNA replication before the first round of replication is complete. DNA re-replication induces the DNA damage response, arrests cell proliferation, and triggers apoptosis. The cell cycle components cyclin A, Cdt-1, Cdc6 and geminin are critical regulators of this process and their misregulation results in DNA re-replication in normal and cancer cells. To identify compounds that induce re-replication in normal cells, an image-based assay was used to measure DNA content of nuclei, as detected by the fluorescent DNA binding dye, Hoechst. Cell nuclei were imaged by a fluorescence scanning plate imager and compounds that induce DNA re-replication were identified by the increase of nuclei with elevated fluorescence intensity
For screening, 250 cells in 5 uL/well were dispensed into black clear 1536-well plates (Aurora) using a solenoid-based dispenser. Following transfer of 23 nL compound or DMSO vehicle by a pin tool, the plates were incubated 48 hr at 37 C and 5% CO2. After addition of 1 uL/well Hoescht stain, the plates were incubated 40 min at 37 C, 5% CO2 and total intensity of fluorescent objects (nuclei) were enumerated by an Acumen Explorer Ex3 (TTP LabTech) fluorescence scanning plate imager (405 nm excitation, 500-530 nm emission). Keywords: NIH Roadmap, MLPCN, MLI, MLSMR, qHTS, NCGC, DNA replication, cancer
Potency is the fitted concentration of half-maximal effect.

SMILES	Potency	re-replication activation
CC(=O)c1cc(CN2CCC(C(=O)Nc3cccc(-c4cscn4)c3)CC2)cs1	–	-7.67% (inactive)
O=C(/C=C/c1ccc([N+](=O)[O-])o1)NNC(=O)c1ccc(F)cc1	3.66 µM (active)	–
CCCCN(Cc1ccccc1)C(=O)C1CCN(Cc2sccc2C)CC1	14.6 µM (active)	–
CCc1ccc(NC(=O)Cn2nnc(C(=O)NCc3ccc(OC)cc3)c2N)cc1	–	-17.6% (inactive)
C=CCN1C=C(C(=O)c2ccccc2)C(=O)CC1	–	-47.2% (inactive)
O=C(C1CCN(Cc2ccc(Cl)cc2)CC1)N1CCN(Cc2ccc3c(c2)OCO3)CC1	–	6.33% (inactive)
O=C(CCN1CCCCC1)N=Nc1c(O)[nH]c2ccccc12	18.4 µM (active)	–
Cc1ccc(C2=Nc3c(ccc4ccccc34)C(c3ccncc3)=NN2)cc1	18.4 µM (active)	–
COc1ccc(CCOC2OC(CO)C(OC(=O)/C=C/c3ccc(O)c(OC)c3)C(O[C@H]3O[C@@H](C)[C@H](O)[C@@H](O)[C@H]3O)C2O)cc1O (stereo not given in full)	–	-2.6% (inactive)
COc1cc(NC(=O)c2[nH]cnc2C(N)=O)cc(C(=O)Nc2cccc(C(F)(F)F)c2)c1	–	-13.5% (inactive)
CCN1CCN(C(c2cccnc2)c2cc(Cl)c3cccnc3c2O)CC1 (stereo not given)	20.6 µM (active)	–
CC(Nc1ccc([N+](=O)[O-])cc1[N+](=O)[O-])c1ccccc1 (stereo not given)	–	-1.62% (inactive)
CN1CCOC1c1ccc(C2OCCN2C)cc1 (stereo not given)	–	0.917% (inactive)
Cc1ccc(CN2CCC(n3nccc3NC(=O)CCCc3ccccc3)CC2)o1	–	-0.682% (inactive)
COC(=O)[C@]1(C)N[C@H](CN(C)C(=O)c2ccc(C(C)(C)C)cc2)[C@@H]2C(=O)N(C)C(=O)[C@@H]21	–	-3.69% (inactive)
Cc1ccc(S(=O)(=O)c2nnn3c2nc(N2CCN(c4ccccn4)CC2)c2ccccc23)cc1	–	2.5% (inactive)
Cc1cc2c(cc1C)NC1(C[C@H]3CCC(=O)N4CC[C@@H](C1)[C@@H]34)C(=NC(C)(C)CC(C)(C)C)N2 (stereo not given in full)	–	-10.5% (inactive)
O=C1COc2ccc(C(=O)CSc3ccc(Br)cc3)cc2N1	–	1.01% (inactive)
COc1ccc(-c2c(C)cc3oc(=O)cc(-c4ccccc4)c3c2C)cc1F	–	40.3% (inactive)
Cc1noc(C)c1NC(=O)Nc1cccc2c1O[C@H](CN(C)S(=O)(=O)c1c(C)noc1C)[C@@H](C)CN([C@H](C)CO)C2=O	–	5.61% (inactive)
CCc1nc(SCC(=O)NNC(=O)c2ccc(C)cc2)c2ccccc2n1	–	-6.34% (inactive)
Cc1ccc(S(=O)(=O)Nc2nc(C)cc(N/N=C/c3ccc(O)cc3)n2)cc1	–	-6.5% (inactive)
Fc1ccc(N2N=C(c3cccs3)CC2c2ccco2)c(F)c1 (stereo not given)	23.1 µM (active)	–
CCN(CC)c1ccc(/C=N/Nc2nc(C)cc(C)n2)c(O)c1	8.2 µM (active)	–

SMILES	Potency	re-replication activation
C=CCCC(=O)N1C[C@H]2CON(C)[C@H]2C[C@H]1c1cccc(Nc2ccccc2)c1	–	-6.4% [at 9.22 µM] (inactive)
Nc1c(C(=O)NCc2ccccc2)sc2nc3c(cc12)C(=O)CCC3	–	10% (inactive)
COc1ccc(C(CNC(=O)c2cc(S(=O)(=O)Nc3cccc(C)c3)ccc2C)N2CCCC2)cc1 (stereo not given)	–	12.7% (inactive)
Cc1cn([C@H]2CC(F)[C@@H](CO)O2)c(=O)[nH]c1=O (stereo not given in full)	–	-0.164% (inactive)
COc1cc(OC)cc(C(=O)N[C@H](C(=O)NNC(=O)c2ccc(Br)cc2)C(C)C)c1	–	3.18% (inactive)
Cc1ccsc1C(=O)N/N=C/c1ccc([N+](=O)[O-])cc1	–	-5% (inactive)
CN(C)CCCn1c(N)c(C#N)c2nc(C#N)c(C#N)nc21	16.4 µM (active)	–
CCCCCCc1cc2cc(-c3nnc(-c4ccccc4)o3)c(=O)oc2cc1O	3.55 µM (active)	–
O=S(=O)(O)c1cc2onnc2c2ccccc12	–	-4.34% (inactive)
Cn1ncc(Br)c1C(=O)NCc1cccs1	–	-6.4% (inactive)
CCCOc1ccc(C(=O)C(CCC(CNCC)C(=O)c2ccc(OCCC)cc2)CNCC)cc1 (stereo not given)	9.2 µM (active)	–
CCCCNS(=O)(=O)CCNCc1ccccc1OC	–	-1.68% (inactive)
Nc1nonc1-n1nnc(C(=O)N/N=C/c2cc(Br)ccc2O)c1CSC1=NCCS1	13 µM (active)	–
COc1ccc(Nc2nnc(C)c3ccccc23)cc1	–	-1.06% (inactive)
Cc1c(C(=O)N2CCCc3ccccc32)oc2ccccc12	–	-0.943% (inactive)
Cc1noc(C)c1NC(=O)Nc1ccc2c(c1)C(=O)N([C@H](C)CO)C[C@H](C)[C@@H](CN(C)C(=O)Nc1ccccc1)O2	–	-0.626% (inactive)
Cc1cc(-c2ccc(C)c(S(=O)(=O)NC(C)Cc3ccco3)c2)on1 (stereo not given)	–	0.627% (inactive)
CS(=O)(=O)c1ccc(C(=O)NNC(=O)c2cccs2)cc1	–	-2.57% (inactive)
O=C(NCCC(=O)N1O[C@@H]2C=C[C@H]1C2)OCC1c2ccccc2-c2ccccc21	–	0.0882% (inactive)
COc1ccc(C(=O)COC(=O)CN2C(=O)C3CC=CCC3C2=O)c(OC)c1 (stereo not given)	–	2.53% (inactive)
Cc1nn(-c2ccc(F)cc2)c(Cl)c1/C=C(/CCC(=O)O)c1nc2ccccc2s1	–	3.7% (inactive)
COc1ccc(CNC2CCCCC2)cc1	–	-14.2% (inactive)
C=CCSc1nc(Cc2ccc(Cl)cc2)nc2ccccc12	–	0.994% (inactive)
Cc1ccc(S(=O)(=O)N2CCN(C(=O)c3cc(S(=O)(=O)N4CCOCC4)ccc3F)CC2)cc1	–	4.45% (inactive)

SMILES	Potency	re-replication activation
O=C1NC(=O)C(CCc2ccccc2)(c2ccccc2)N1 (stereo not given)	–	2.24% (inactive)
N#Cc1c(N)n(CCOC(=O)c2ccc(Cl)cc2)c2nc3ccccc3nc12	20.6 µM (active)	–
COCC(=O)N(C)[C@H]1C[C@H]2c3cc(Oc4ccccc4C)ccc3CCN2C(=O)[C@H]1[C@H](C)O	–	-7.86% (inactive)
CC[C@]12c3[nH]c4cc(CCC(=O)N(C)C)ccc4c3CCN1C(=O)[C@@H](CC(=O)NCc1ccco1)C[C@@H]2C(=O)N1CCN(C(=O)c2ccco2)CC1	–	-12.6% (inactive)
Cc1cc(Oc2ccc(Cl)cc2)nc(SCC(=O)c2ccccc2)n1	–	12.8% (inactive)
CC(C)(C)OC(=O)C[C@@H]1C/C=C\C[C@@H](CC(=O)N[C@@H](CO)Cc2ccccc2)C(=O)N2CCC[C@H]2COC1=O	–	-11.3% (inactive)
CN(C)S(=O)(=O)c1cc(C(=O)Nc2ccn(C)n2)c(Cl)cc1Cl	–	3.79% (inactive)
O=C(NNC(=O)c1ccc(Cl)nc1)c1ccc(Br)cc1	–	-27.2% (inactive)
Cc1ccc(/C=N/NC(=O)c2sccc2OCc2ccc(F)cc2)cc1	16.4 µM (active)	–
CCc1ccc(C(CNc2nc(C(F)(F)F)nc3ccccc23)N(C)C)cc1 (stereo not given)	20.6 µM (active)	–
CC(C)Sc1nnc([C@H](Cc2ccccc2)NC(=O)OC(C)(C)C)o1	–	-1.87% (inactive)
CC(C)c1cc(N=O)cc(C(C)C)c1O	–	7.87% (inactive)
COc1ccc(S(=O)(=O)N2C[C@H]3CON(C)[C@H]3C[C@H]2c2cccc(Br)c2)cc1	–	-5.21% [at 9.22 µM] (inactive)
CC(=O)Nc1nonc1-c1nc2ccccc2n1Cc1ccccn1	–	-18.9% (inactive)
Oc1ccccc1/C=N/n1c(-c2cccs2)n[nH]c1=S	–	-3.38% (inactive)
CC(=O)Nc1ccc(Nc2cc(C)nc(Nc3ccc(NC(C)=O)cc3)n2)cc1	–	9.33% (inactive)
N#CCc1c[nH]c2ccc([N+](=O)[O-])cc12	–	-4.91% (inactive)
COc1ccccc1C(=O)OCC(=O)Nc1cccc(S(=O)(=O)NC2=NCCCCC2)c1	–	-8.34% (inactive)
Cn1ccc(NC(=O)Nc2ccc(Cl)cc2)n1	–	9.96% (inactive)
CN(C)C(=O)CCc1ccc2c3c([nH]c2c1)[C@]1(CCc2ccccc2)[C@@H](C(=O)N2CCCCC2)C[C@H](CC(=O)NCCC2=CCCCC2)C(=O)N1CC3	–	-0.29% (inactive)
C/C(=N\NC(=O)c1ccoc1C)c1ccccc1O	2.31 µM (active)	–
Cc1nc(N2CCOCC2)nc2c1CCCC2	–	-2.45% (inactive)
CCN1CCN(C(=O)CSc2ccc(C)cc2)CC1	–	-1.89% (inactive)
Cc1cc(NC(=O)COC(=O)/C=C/c2ccc(C)o2)no1	–	-11% (inactive)

SMILES	Potency	re-replication activation
Oc1c(Cl)cc(Cl)c(Cl)c1Cc1c(O)c(Cl)cc(Cl)c1Cl	inactive and 16.4 µM (active)	–
Cc1cc(Nc2ccc(Cl)cc2)nc(N2CCOCC2)n1	–	-110% (inactive)
CCOC(=O)c1sc(NC(=O)CSc2nc(C)cc(C(F)(F)F)n2)c(C#N)c1C	–	11.7% (inactive)
Cc1ccc(/C=N/NC(=S)Nc2cccc(S(=O)(=O)N(C)C)c2)o1	23.1 µM (active)	–
Cc1cccc(OCC(=O)OCC(=O)Nc2ccc(Cl)cn2)c1	–	1.42% (inactive)
Cc1ccc(C)c(N2CCN(C(=O)CCc3nc(-c4cccc(C(F)(F)F)c4)no3)CC2)c1	–	-5.4% (inactive)
CCC(C)N1C(=O)S/C(=C/c2ccc(Sc3nc4ccccc4[nH]3)o2)C1=O (stereo not given)	18.4 µM (active)	–
C[C@@H]1CN([C@H](C)CO)C(=O)c2cc(NC(=O)NC3CCCCC3)ccc2O[C@H]1CN(C)S(C)(=O)=O	–	-8.58% (inactive)
CC1(C)C[C@H]2C3=CCC4[C@@]5(C)CC[C@H](O)[C@](C)(CO)C5CC[C@@]4(C)[C@]3(C)C[C@@H](O)[C@@]2(CO)[C@@H](O)[C@@H]1O (stereo not given in full)	–	6.13% (inactive)
O=C(NCc1ccccc1)c1cccc(NC(=O)C2CCCCC2)c1	–	-9.55% [at 9.22 µM] (inactive)
Oc1c(C(c2ccccn2)N2CCOCC2)ccc2cccnc12 (stereo not given)	–	17.7% (inactive)
CCOc1ccccc1CNS(=O)(=O)c1cc(-c2cc(C)no2)ccc1C	–	-18.6% (inactive)
Cc1nn(Cc2ccc(C(=O)N3N=C(C(F)F)CC3(O)C(F)F)cc2)c(C)c1[N+](=O)[O-] (stereo not given)	–	-0.343% (inactive)
COc1ccc(CNC(=O)C[C@H]2C[C@H](C(=O)N3CCOCC3)[C@@]3(CCC4CCCC4)c4[nH]c5ccc(Cl)cc5c4CCN3C2=O)cc1OC	–	25.9% (inactive)
NC(CSC1(c2ccccc2)c2ccccc2-c2ccccc21)C(=O)O (stereo not given)	–	-2.84% (inactive)
O=C(NN1C(=O)C2C(C1=O)C1C=CC2C12CC2)c1ccccc1Cl (stereo not given)	–	-0.766% (inactive)
CCN1CCC(O)(/C=C/c2ccc(C)cc2)C(C(=O)/C=C/c2ccc(C)cc2)C1 (stereo not given)	–	-1.86% (inactive)
CNc1nc(=O)n(C2CCCO2)cc1C (stereo not given)	–	6.26% (inactive)
O=C1CC(C(=O)O)NC(=S)N1 (stereo not given)	–	-8.61% (inactive)
CC(=NNC(=O)c1ccncc1)c1ccc(Cl)c(Cl)c1	–	23.1% (inactive)
O=C(Nc1cccc(S(=O)(=O)N2CCOCC2)c1)C12CC3CC(CC(C3)C1)C2	–	-3.63% (inactive)
COc1ccccc1N(CC(=O)N/N=C(\C)c1ccccc1O)S(=O)(=O)c1ccc(C)cc1	4.11 µM (active)	–
COc1cccc(N2CCN(CC(=O)Nc3ccnn3C3CCCC3)CC2)c1	–	-0.518% (inactive)

Source: PubChem BioAssay AID624297 (National Center for Advancing Translational Sciences (NCATS), 2012)
